# Screening results deposited in PubChem BioAssay by The Scripps Research Institute Molecular Screening Center.
# DAX1 inh-1: DAX1 (NR0B1) inhibitors on StAR promoter, primary screen, cell-based, luminescence, SF-1 (NR5A1), full-length DAX-1; HEK293T StAR-luciferase reporter, SF-1/DAX-1 repression relief; inhibition, % at 6.8 µM; actives 1.1% (n = 370,000);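 active means inhibition above the mean over all tested compounds plus 3 SD, cut at about 3.6% in these data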;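 further: 0% = DAX-1 cells with DMSO and 100% = cells lacking DAX-1 with DMSO; higher inhibition means more luminescence from relief of DAX-1 repression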
# hgDAF-12 ag: H. glycines DAF-12 receptor agonists, primary screen, cell-based, luminescence, HEK293, GAL4 fusion, UAS-luciferase; Nuclear hormone receptor DAF-12 (Heterodera glycines), GAL4 fusion; HEK293 GAL4-hgDAF12 UAS-luciferase reporter, agonist luminescence; normalized to butyrate control; activation, % at 6.8 µM; actives 1.8% (n = 370,000); AID 687014, 2013;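 active means activation above a cutoff set at the mean of all screened compounds plus 3 SD, cut at about 10% in these data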;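 further: 0% = DMSO wells and 100% = sodium butyrate wells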
# hcDAF-12 act: H. contortus DAF-12 nuclear receptor activators, primary screen, cell-based, luminescence, HEK293, lit1-tk-luc reporter | HEK293 hcDAF-12 lit1-tk-luc reporter; 0% DMSO, 100% Δ7-dafachronic acid | activation, % at 6.8 µM | actives 1.4% (n = 370,000) | AID 652067, 2013;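 active means activation above the mean of all tested compounds plus 3 SD, cut at about 5.5% in these data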;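 further: 100% = response to 3 µM Δ7-dafachronic acid high control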
# FXN GAA850 act: FXN promoter activators, primary screen, cell-based, luciferase luminescence, HEK293 lucGAA850. actives 0.56% (n = 360,000). AID 540364, 2011. HEK293 lucGAA850 FXN promoter luciferase reporter, 24 h; percent of 10 µM SAHA response. activation, % at 6 µM;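 active means activation above the average of all compounds screened plus 3 SD, cutoff fixed separately per campaign, cut at about 7.5% in these data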;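 further: 0% = DMSO wells and 100% = 10 µM SAHA wells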
# DAX1 inh-2: DAX1 (NR0B1) inhibitors, primary screen, cell-based, HEK293, Gal4-DAX1, luciferase luminescence. actives 0.99% (n = 340,000). HEK293 Gal4-DAX1 luciferase reporter. inhibition, % at 6.75 µM;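 active means inhibition above the mean over all tested compounds plus 3 SD, cut at about 4.2% in these data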;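 further: 0% = DAX1-transfected cells with DMSO and 100% = empty-vector control cells with DMSO; inhibition shows as a rise in luminescence from relieved DAX1 repression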
# Target sequence (P51843 207-470 limits assumed): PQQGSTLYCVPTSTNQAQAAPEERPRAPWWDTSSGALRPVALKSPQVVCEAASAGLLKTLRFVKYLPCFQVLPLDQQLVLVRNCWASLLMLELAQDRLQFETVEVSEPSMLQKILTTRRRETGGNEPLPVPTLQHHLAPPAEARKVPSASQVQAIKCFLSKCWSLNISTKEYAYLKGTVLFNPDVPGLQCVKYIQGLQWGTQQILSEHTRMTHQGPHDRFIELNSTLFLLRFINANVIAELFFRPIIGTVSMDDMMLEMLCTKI
# ssDAF12 agonist: S. stercoralis DAF-12 nuclear receptor activators, primary screen, cell-based, luminescence, HEK293, GRIP1 co-expression, lit1-tk-luc | AID 652126, 2013 | activation, % at 6.8 µM | HEK293 ssDAF-12/GRIP1 lit1-tk-luc reporter; % of 3 µM dafachronic acid response | actives 1% (n = 370,000) | Nuclear hormone receptor DAF-12 (Strongyloides stercoralis);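 active means activation above the mean over all tested compounds plus 3 SD, cut at about 0.9% in these data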;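 further: 0% = DMSO-only wells and 100% = 3 µM delta7-dafachronic acid wells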
# Numbers without * were called inactive; · = not tested or not shown; ! = not active in a repeat. Compounds with a hit are over-represented: about 4.5% of the library has one in this group of screens.
SMILES,DAX1 inh-1,hgDAF-12 ag,hcDAF-12 act,FXN GAA850 act,DAX1 inh-2,ssDAF12 agonist
COc1ccc(/C=N\NC(=O)Cc2cccs2)c(OC)c1OC,0.3,7.3,-0.4,·,·,-1.1
CCCN1CCS(=O)(=O)N(Cc2cn(Cc3ccc(F)cc3)nn2)C(C(=O)OC)C1 (stereo not drawn),-0.2,-0.1,-2.8,·,·,-0.2
CC(=O)c1ccc(NC(=O)C(C)Nc2ccc(Cl)cc2)cc1 (stereo not drawn),-0.6,0.6,-0.5,-1.0,-0.2,-1.0
Cc1ccc(C(=O)C2CC2)c(C)c1,-0.5,0.9,1.0,-1.2,-1.2,3.1*
O=c1oc(-c2ccccc2)nc2sc3c(c12)CCCC3,-0.4,-0.3,1.9,2.1,0.6,-0.3
O=C(N/N=C/c1ccco1)c1cccc(N2CCCC2=O)c1,1.8,10.5*,5.4,2.2,-0.7,0.3
COCCN1Cc2cc(C(=O)OC)c3c(c2C1=O)c1cc(OC)ccc1n3C(=O)c1ccccc1,-3.6,-3.6,-1.6,·,·,-0.8
CC1=C[C@]2(C[N+](Cc3ccccc3)=C(N)N2)n2c(=O)n(-c3ccccc3)c(=O)n2C1,0.4,-2.0,-3.1,·,·,-1.6
CSCCC(c1nc2ccccc2[nH]1)n1c(-c2ccc3ncccc3c2)nc2ccccc21 (stereo not drawn),3.4,10.8*,2.1,·,·,0.0
Cc1cc(N2O[C@]34C=C[C@]25C[C@@H](O)CC[C@]5(C)C3CC[C@]2(C)[C@@H]([C@H](C)/C=C/[C@H](C)C(C)C)CC[C@H]24)no1 (stereo partly drawn),1.1,2.9,4.7,0.4,-0.5,1.0*
COC(=O)[C@]12C[C@H](CC(=O)N3CCC(c4ccccc4)CC3)C(=O)N(Cc3ccc(Cl)cc3Cl)C1=C[C@H](COCc1ccccc1)O[C@@H]2C,-1.5,-2.9,-1.7,·,·,-0.9
O=C(NC1CCCCN(Cc2ccc(Cl)cc2)C1=O)C1C2CC3CC(C2)CC1C3 (stereo not drawn),-0.5,-3.0,-2.1,·,·,-0.3
O=S1(=O)c2ccc(N3CCC[C@@H]3CO)cc2O[C@H]2CCN1C2,-0.3,-2.6,1.9,·,·,-0.8
Clc1ccccc1Cn1nnc(-c2ccccc2)n1,0.3,2.0,0.1,1.8,-0.1,4.3*
COC[C@H]1CCCN1c1ccc2c(c1)OCCCN(C1CC1)S2(=O)=O,0.9,0.5,-2.2,·,·,-0.6
CC(C)C[C@H](N)C(=O)N1CCC(C(=O)N[C@H](C(=O)NC(C)c2ccccc2)C(C)C)CC1 (stereo partly drawn),0.9,0.4,-0.2,0.6,5.5*,-0.6
CCN=C1NC(c2ccc(C(F)(F)F)cc2)C(C(=O)OC)=C(C)N1Cc1ccccc1C(F)(F)F (stereo not drawn),1.0,-1.0,0.1,·,·,-1.0
C[C@@H](c1ccccc1)N1C[C@@H](COCc2ccccc2)Oc2cc(N3CCC[C@H]3C(N)=O)ccc2S1(=O)=O,0.6,2.6,1.5,·,·,4.2*
Cc1cc(N)n(-c2ccc([N+](=O)[O-])cc2)n1,1.3,-1.7,0.5,-0.1,-0.1,-0.4
N#C/C(=C\c1cccnc1)c1nc2ccccc2[nH]1,0.0,-1.0,2.7,-1.0,·,-0.8
O=C(NCCc1c[nH]c2ccccc12)c1cccnc1,1.1,2.0,2.6,0.1,3.8,1.9*
O=C(COC(=O)c1ccc(Cl)c([N+](=O)[O-])c1)Nc1ccccc1OC(F)F,0.1,0.8,2.1,-1.0,4.7*,-1.0
O=C(NCCSc1ccccc1)c1ccccc1,3.3,11.6*,4.8,1.4,2.7,0.2
CN(C)c1ccc(NC(=O)CCCc2ccccc2)cc1,3.0,11.7*,4.8,0.8,1.5,-0.3
CCC(C(=O)NC(C)(C)C)N(C(=O)Cn1nnc(-c2ccccc2F)n1)c1cccc2c1CCCC2 (stereo not drawn),0.7,-1.6,0.4,-0.7,4.3*,-1.3
SMILES,DAX1 inh-1,hgDAF-12 ag,hcDAF-12 act,FXN GAA850 act,DAX1 inh-2,ssDAF12 agonist
Cc1c(-c2nc(-c3ccc(C(C)(C)C)cc3)no2)n(C)oc1=O,2.8,12.4*,5.7*,6.5,-1.1,2.1*
CCOc1ccc(NC(=O)Cc2cccc3ccccc23)c([N+](=O)[O-])c1,-0.5,-3.2,-0.8,1.8,-0.9,6.7*
CCOC(=O)Nc1ccc2c(c1)N(C(=O)OCCN(C)C)c1ccccc1CC2,0.6,1.1,-1.0,-0.4,5.1*!,-1.0
COc1cccc(CN(C)C(=O)Cc2c[nH]c3ccccc23)c1,0.8,7.2,6.1*,2.7,-0.4,0.8
Cc1cc(C(=O)Nc2ccc(F)cc2C)n(-c2ccccc2)n1,-0.4,2.8,-0.6,-0.4,5.0*,-1.6
CC(=O)C(=Cc1ccc(-c2ccccc2)cc1)C(=O)c1ccccc1,-1.4,0.5,-0.5,·,·,-1.1
Cc1cc([N+](=O)[O-])nn1CCCC(=O)NC1CCCCC1,0.0,-0.4,-1.1,-1.3,8.3*,-1.7
CC(c1c[nH]c2ccccc12)c1cn(C)c2ccccc12 (stereo not drawn),-1.4,2.1,2.1,·,·,-0.5
O=C(Cc1cccc2ccccc12)N/N=C/c1ccc(Sc2cccc3cccnc23)o1,-0.1,0.0,-0.1,·,·,-0.2
CCCC(=O)Nc1ccc(C#Cc2ccccc2)cc1,1.6,12.4*,-0.7,1.5,0.7,-1.0
Cc1ccc(NC(=O)c2noc3c2CCCCC3)cc1C,4.0*,9.0,3.8,2.7,3.8,0.5
O=C(NNC(=S)Nc1ccccc1)NNC(=S)Nc1ccccc1,0.2,1.4,-0.1,0.8,0.4,-1.2
C[C@@H]1CN(Cc2nc(-c3cccs3)no2)C[C@H](C)O1,0.5,1.7,0.3,5.0,9.4*,-0.3
CNC(C#Cc1ccccc1)c1ccccc1C(F)(F)F (stereo not drawn),·,0.5,-1.6,·,·,-0.7
CN(C)CCNc1ncnc2ccccc12,-0.4,3.1,2.1,0.6,0.7,-1.5
Cc1csc(NC(=O)c2sccc2C)n1,2.2,12.5*,5.1,3.5,2.7,0.3
COC(=O)C1CN(Cc2ccc(F)cc2)CCS(=O)(=O)N1Cc1cn(Cc2ccc(Cl)cc2)nn1 (stereo not drawn),0.9,-1.2,-0.6,·,·,-1.5
CC1(C)CC(=O)C(N=Nc2cccc([N+](=O)[O-])c2)=C(O)C1,-0.2,0.3,0.5,0.2,6.1*,0.0
Cn1cc(CCOCc2ccccn2)c2ccccc21,3.6*,4.8,1.1,·,·,0.8
O=c1[nH][nH]c2cc(=O)n(-c3cccc(C(F)(F)F)c3)nc12,0.4,-0.6,-0.5,0.9,-0.2,5.2*
